Assay outcomes deposited in PubChem BioAssay by National Center for Advancing Translational Sciences (NCATS).
Sampled rows, rich in hits. Any-hit rate of the full collection: about 6.7%.
PINK1 expr mod = A Quantitative High throughput Screen to Identify Chemical Modulators of PINK1 Expression; PINK1 immunofluorescence, high-content cytometry, 24 h; 410,000 compounds, 0.2% hits; Potency, µM (highest dose often 76.6 µM), inactives show top-dose activation (PINK1 increase), hits mostly activators; active = well fitted activation curve with a large enough effect; inconclusive = small, poorly fitted or top-dose-only effect; cell line not stated here; also: % of control where 0% means no effect; nearly all actives have a fitted effect of over 65% in size
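PINK1 protein level read as immunofluorescence by microplate cytometer in a fixed, stained stable cell line after 24 h exposure to five compound concentrations, with CCCP as control.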
MCF10A rerep = A quantitative high throughput screen for small molecules that induce DNA re-replication in MCF 10a normal breast cells | 350,000 compounds, 2.9% hits | MCF 10A DNA re-replication, Hoechst nuclear intensity, 48 h | Potency, µM (doses to about 46.1 µM), for the others: at the highest dose activity, positive = re-replication, hits mostly activators; also: % of control where 0% means no effect; nearly all actives have a fitted effect of over 50% in size
KB-3-1 cytotox = qHTS assay for MDR1-selective chemotherapeutics: Primary screen using the parental adenocarcinoma cell KB-3-1; 400,000 compounds, 1.4% hits; Potency, µM (top dose mostly 46.1 µM), usual class: cytotoxic; AID 1347075, 2019; KB-3-1 viability, CellTiter-Glo ATP luminescence, 72 h; also: % is scaled to controls: 0 for no effect and ±100 for the full control effect; nearly all actives have a fitted effect of over 60% in size
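72 h, 37 °C compound treatment of KB-3-1 parental cells; CellTiter-Glo added, 10 min, luminescence read. Data corrected against DMSO-only plates and normalized before curve fitting.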
SW480 rerep = A quantitative high throughput screen for small molecules that induce DNA re-replication in SW480 colon adenocarcinoma cells; AID 624297, 2012; SW480 DNA re-replication, Hoechst DNA content imaging, 48 h; 340,000 compounds, 1.8% hits; Potency, µM (doses to about 46.1 µM), without a hit: at the top dose re-replication activation, hits mostly activators; also: % of control where 0% means no effect; nearly all actives have a fitted effect of over 55% in size
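Per well, 250 cells were exposed to pinned compound for 48 hr. Nuclear DNA was visualised with Hoechst (40 min, 37 C) and total object intensity recorded by fluorescence scanning.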
KB-V1 cytotox = qHTS assay for MDR1-selective chemotherapeutics: Primary screen using the drug-selected MDR subline cells KB-V1; KB-V1 MDR cells viability, CellTiter-Glo, 72 h; Potency, µM (doses to about 46.1 µM), usual class: cytotoxic; 400,000 compounds, 3.4% hits; AID 1347076, 2019; also: % is scaled to controls: 0 for no effect and ±100 for the full control effect; nearly all actives have a fitted effect of over 60% in size
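Luminescent ATP read-out (CellTiter-Glo, 10 min) measures survival of drug-selected KB-V1 MDR cells after 72 h, 37 degrees C compound exposure. Medium: phenol-red-free DMEM, 10% FBS. Values from fitted concentration-response curves.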
An asterisk follows results filed as active; i = inactive; ? = inconclusive; · = no result given; [ ] = another dose, or the depositor's remark. Unless noted, calls follow the shape of the dose curve; as a rule, active = well fitted curve in the direction sought with a large enough effect; inconclusive = small, poorly fitted or top-dose-only effect, or another doubt; inactive = no such curve, though single readings can be large; an effect the other way counts as inactive or inconclusive. Potency is read from the fitted curve at half-maximal effect.

SMILES	PINK1 expr mod	MCF10A rerep	KB-3-1 cytotox	SW480 rerep	KB-V1 cytotox
COc1cc(/C=N/OCC(=O)Nc2ccc(OC(F)F)cc2)ccc1OCc1ccccc1	6.0%	?	23.1µM*	?	8.2µM*
COc1ccc(/C=C2\SC(=S)N(CCCC(=O)Nc3cc(C)on3)C2=O)cc1OC	10µM*	1.2%	i	-2.8%	i
CCn1cnc2c(cnn2-c2ccccc2)c1=O	-0.4%	8.0%	?	3.8%	10.3µM*
COc1cc2c(C(=O)NCc3ccc4c(c3)OCO4)cn(CC(C)C)c(=O)c2cc1OC	2.0%	14.6µM*	i	-2.0%	i
Cc1ccc2cc(CN(Cc3ccco3)C(=O)C3CCCCC3)c(=O)[nH]c2c1C	13.7%	1.4%	i	-3.4%	i
O=S(=O)(NCC(Nc1ccc(Cl)cc1)c1ccccc1)c1ccc(Cl)cc1 (centres undefined)	-1.1%	3.26µM*	?	?	?
COc1ccc2c(=O)c3c(=O)n(Cc4ccco4)c(-c4ccccc4)nc3oc2c1	-5.4%[38.3 µM]	21.6%	i	-0.1%	4.61µM*
CC(C)n1c(O)c(N=Nc2ccc(Cl)nn2)c2ccccc21	2.6%	0.3%	i	-4.1%	11.6µM*
COc1ccc(CCn2c(=N)c(C(=O)NCC3CCCO3)cc3c(=O)n4cccc(C)c4nc32)cc1 (centres undefined)	0.8%	2.91µM*	?	5.8µM*	?
C=C(C(=O)c1ccccc1)C(C)C(=C)C(=O)c1ccccc1	12.2%	2.91µM*	?	7.31µM*	3.26µM*
O=C(CC1C(=O)NCCN1Cc1cccc(Oc2ccccc2)c1)NCCc1ccccn1 (centres undefined)	0.8%	11.5%	i	-1.5%	i
Cc1cc2oc(C(=O)Nc3c(C(=O)Nc4ccccc4)oc4ccccc34)cc(=O)c2cc1C	0.7%	·	i	·	i
CCn1ccc2c(OCC(=O)Nc3ccc(C(C)=O)cc3)cccc2c1=O	-1.5%	·	i	·	i
COc1ccc(OC)c(-n2nnnc2SCC(=O)Nc2ccccc2OC)c1	-0.2%	-3.3%	i	28.8%	i
COc1ccccc1-c1ccc2ncnc(NC3CCNCC3)c2c1	-0.5%	·	·	·	·
CCOC(=O)c1c(NC(=O)CSc2nc3c(c(=O)n(C)c(=O)n3C)n2CC)sc(C)c1C	1.6%[38.3 µM]	17.7%	i	-1.2%	9.2µM*
Cc1ccc2c(c1)N(CC(=O)NCCc1ccccc1)C(=O)c1cccnc1O2	1.4%	-1.0%	i	-0.4%	i
CCc1cccc2c(-c3ccccc3)nc(SCC(=O)Nc3ccccc3)nc12	2.6%	·	·	·	·
S=C1Cc2ccccc2C(c2ccc(Cl)cc2)N1 (centres undefined)	2.0%	16.4µM*	i	?	i
COc1cc(/C=N/Nc2ccc(C(F)(F)F)cn2)cc(OC)c1O	-1.1%	23.0%	?	11.6µM*	i
CCN1CCN(c2ccc(S(=O)(=O)N3CCCCC3)cc2NC(=O)CC(C)c2ccccc2)CC1 (centres undefined)	0.2%	?	i	0.2%	i
COc1ccc(C(C#N)=Cc2ccccc2OC)cc1	11.6%	·	16.4µM*	·	8.2µM*
Nc1sccc1C(=O)NCCN1CCOCC1	·	·	i	·	i
Cc1c(Cc2ccc3c(c2)OCO3)sc(NC(=O)c2ccc3ccccc3c2)c1C(N)=O	5.6%	14.6µM*	?	-1.9%	i
CCNC(=O)c1c(O)c2ccccc2[nH]c1=O	-3.0%[38.3 µM]	6.51µM*	i	9.9%	i
OC(CNC1CCCC1)COc1ccccc1Br (centres undefined)	5.8%	7.9%	i	6.1%	i
CCCc1c(C(=O)N/N=C(\C)c2ccccn2)nnn1-c1nonc1N	-0.3%	·	5.8µM*	·	?
